For seven compounds, growth results are on record in PubChem BioAssay (NCI).

Holding throughout (test): NCI-60 one-dose screen, 48 h (100 = growth as untreated, 0 = no growth, -100 = all killed)
Test [1] concerns NCI-H23 lung. The following applies: 10 µM.
Test [2] deals with NCI-H226 lung. The following applies: 10 µM.
Test [3] relates to NCI-H322M lung. The conditions noted are these: 10 µM.
Test [4] has as its system HOP-62 NSCLC. The following applies: 10 µM.
The subject of test [5] is NCI-H460 lung. The conditions noted are these: 10 µM.
The subject of test [6] is HOP-92 NSCLC. The conditions noted are these: 10 µM.
Test [7] has as its system NCI-H522 lung. The following applies: 10 µM unless noted.
The subject of test [8] is A549/ATCC NSCLC. The following applies: 10 µM.
In test [9] the test system is 786-0 renal. The conditions noted are these: 10 µM.
Test [10] deals with COLO 205 colon. The following applies: 10 µM.
For test [11], the system named is DU-145 prostate. The conditions noted are these: 10 µM unless noted.
Test [12] concerns K-562 leukemia. The following applies: 10 µM.
Test [13] relates to MALME-3M melanoma. The conditions noted are these: 10 µM.
In test [14] the test system is MDA-MB-231 breast. The following applies: 10 µM.
Test [15] relates to RXF 393 renal. The following applies: 10 µM unless noted.
For test [16], the system named is SF-268 CNS. The following applies: 10 µM.
The subject of test [17] is SF-295 CNS. The following applies: 10 µM.
Test [18] deals with UACC-257 melanoma. The following applies: 10 µM.
Test [19] relates to M14 melanoma. The following applies: 10 µM.
The subject of test [20] is SF-539 CNS. The following applies: 10 µM.

Compounds without any hit were thinned out: in the full panel of roughly 83,000, 20% have a hit.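 Treatment: one concentration, 48 hours, 96-well format. Scoring: percent growth, with anything below 10 considered active.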 Unmarked numbers belong to inactive results. Activity calls are given as the source filed them.

For `O=[N+]([O-])C1=C(c2ccccc2)SC=C(c2ccccc2)S1`, the growth is 79.3% in [1]; 74% in test [2]; 92.4% in test [3]; 74.1% in test [4]; 67.3% in test [5]; 65.9% in [6]. Also, the growth is 42% in test [7]; 62.4% in test [8]; 95.4% in test [9]; 86.9% in test [10]; 75.2% in [11]; 72.7% in test [12]. For the same compound, the growth in test [13] is 54.5%; in test [14], 69.3%; in [15], 54.2%; in [16], 97.9%; in [17] it was 93.7%; in [18], 51.3%. Moreover, the growth in [19] is 65.2%.
Turning to `CCCCCCCCCCCC[N+](C)(C)Cc1ccccc1`, the growth was 23.8% in test [1]; 55% in [2]; 87.7% in test [3]; 28% in test [4]; 71.9% in test [5]; -4.63% (active) in [7]. The growth in test [8] is 70.9%; in [9], 28.1%; in [10], 15.7%; in test [11], 24.8%; in test [12], -5.13% (active); in test [13] it was -19.2% (active). Besides, the growth in test [14] was 25.3%; in test [15] it was -38.7% (active); in [16], 8.3% (active); in test [17], 46.3%; in [20] it was 53.6%; in test [18], 2.24% (active). For the same compound, the growth in test [19] was 7.19% (active).
As for `CCCCCC(C)c1ccc(O)c(C)c1` (centres undefined), the growth was 104% in test [1]; 96% in test [2]; 99.3% in [3]; 98.4% in test [4]; 107% in test [5]; 98% in test [6]. For the same compound, the growth in [7] was 88.2%; in test [8], 113%; in test [9], 93.6%; in test [10], 111%; in test [11], 103%; in [12] it was 90.6%. The growth in test [15] is 113%; in [16] it was 98.3%; in [17] it was 95.5%; in test [20] it was 103%; in test [18] it was 99.3%; in test [19] it was 97.7%.
For the compound `NC(=O)SCC(=O)NNc1ccccc1`, the growth was 112% in test [1]; 93.1% in test [2]; 94.8% in test [3]; 93.8% in [4]; 98.8% in [5]; 92.2% in [6]. Besides, the growth is 85.2% in test [7]; 85.3% in test [8]; 108% in test [9]; 100% in test [10]; 99.6% in test [11]; 101% in test [12]. The growth in test [14] is 89.2%; in test [15], 112%; in [16] it was 92.8%; in [17], 94.6%; in test [20], 103%; in test [18] it was 91.6%. The growth in test [19] is 102%.
Consider `CCC(C)(C)c1cc(O)c(C(C)(C)CC)cc1O`, for which the growth in test [1] is 38.5%; in test [2], 41.8%; in test [3], 45.6%; in test [4], 54.8%; in [5], 21.2%; in test [6], -7.38% (active). For the same compound, the growth in [8] is 49.9%; in test [10] it was 40.7%; in [11] it was 76.5%; in test [12], 39.8%; in test [13], 102%; in test [14], 6.91% (active). The growth in test [15] was 32.5%; in test [16], 43.3%; in test [17], 24.6%; in [20] it was 43%; in test [18], 51%.
As to `CN1CCN(CCCN2c3ccccc3Sc3ccc(C(F)(F)F)cc32)CC1`, the growth in test [1] was 69.9%; in test [2], 101%; in test [3] it was 69.7%; in test [4], 61.8%; in [5], 33.6%; in test [7], 73%. Also, the growth in test [8] is 59.4%; in [9] it was 37.2%; in test [10] it was -79% (active); in test [11], 70.4%; in [12], -11.9% (active); in [13], -10.5% (active). The growth is 52.7% in [14]; 37% in test [15]; 63.5% in test [16]; 42.9% in test [17]; -59.5% (active) in test [18]; -74% (active) in [19].
Turning to `COc1c(O)cc2oc3cc(O)c(CC=C(C)C)c(O)c3c(=O)c2c1CC=C(C)C`, the growth in [1] is 54.6%; in test [2], 72.9%; in [3], 83.6%; in test [4], 75.7%; in [5], 28.4%; in [6], 77%. The growth in test [7] is 60.4%; in test [8] it was 54.3%; in test [9], 78.4%; in [10] it was 95.2%; in test [11], 62%; in test [12], 26.7%. For the same compound, the growth in test [13] was 87.4%; in test [14], 40.2%; in test [15], 83%; in test [16] it was 57.9%; in test [17] it was 56.2%; in test [20], 89%. For the same compound, the growth in [19] is 54.4%.
